By inhibition is commonly meant the relative decrease from the control value, in per cent.

Structures are written as SMILES. The source made the active and inactive calls.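 The calls were made as follows: active = blocks over 70% of labeled estradiol binding at 10 µM, or over a set limit at 100 nM; inactive = the rest.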

Estrogen receptor beta (Homo sapiens), sequence (Q92731 whole entry, looked up): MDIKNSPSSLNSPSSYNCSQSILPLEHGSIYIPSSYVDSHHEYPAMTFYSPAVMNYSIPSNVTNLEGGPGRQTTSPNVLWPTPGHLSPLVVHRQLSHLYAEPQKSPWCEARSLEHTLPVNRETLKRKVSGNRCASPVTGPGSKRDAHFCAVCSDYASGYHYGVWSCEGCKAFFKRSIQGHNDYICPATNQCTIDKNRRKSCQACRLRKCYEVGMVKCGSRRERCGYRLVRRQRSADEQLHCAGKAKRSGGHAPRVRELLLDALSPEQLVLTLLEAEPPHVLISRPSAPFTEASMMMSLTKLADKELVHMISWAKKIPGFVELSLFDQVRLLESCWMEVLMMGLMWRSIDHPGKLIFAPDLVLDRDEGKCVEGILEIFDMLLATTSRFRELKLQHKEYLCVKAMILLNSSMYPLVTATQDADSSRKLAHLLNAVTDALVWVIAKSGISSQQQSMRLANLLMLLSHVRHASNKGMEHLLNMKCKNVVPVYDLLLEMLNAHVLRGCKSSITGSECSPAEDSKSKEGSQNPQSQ

The first test has as its target Estrogen receptor beta (Homo sapiens) (UniProt Q92731). In words: ERbeta ligand binders by competition, primary screen, cell-based, Cos7 ERbeta-GFP, flow cytometry (AID 1210).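 Also: 0% = DMSO vehicle wells and 100% = complete loss of labeled estradiol signal.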 To be noted: fluorescent estrogen binding, at 10 µM, stronger effect = higher value.
On to `O=C1C2CCN(CC2)C1Cc1ccc(O)cc1` (stereo not given), for which the inhibition was 19% (inactive).
As for `CC1(C)CC(CCNCc2ccc3c(c2)OCO3)(Cc2ccccc2)CCO1` (stereo not given), the inhibition is 16% (inactive).
The same measure, in the same setting: the figure for `O=C(O)c1cccc2c1NC(c1cccc([N+](=O)[O-])c1)C1CC(Sc3ccccc3[N+](=O)[O-])C(Cl)C21` (stereo not given) is 67% (inactive); for `Cc1ccc(S(=O)(=O)Cc2ccc(C(=O)N3CCC4(CC3)OCCO4)o2)cc1` it is 56% (inactive); for `CC(=O)c1ccc2c(c1)C1C(Cl)C(Sc3ccccc3[N+](=O)[O-])CC1C(C(=O)O)N2` (stereo not given) it is 34% (inactive).
Same read-out and setting: the figure for `COc1ccc(CC2NCCc3cc(OC)c(OC)cc32)cc1OC` (stereo not given) is 10% (inactive); for `CCOc1ccccc1N1C(=O)NC(=O)C(CCc2ccncc2)(CCc2ccncc2)C1=O` it is 41% (inactive).
Still for that read-out and setting: the figure for `CC(=O)c1ccc2c(c1)C1C(Cl)C(Sc3ccccc3[N+](=O)[O-])CC1C(c1ccccc1)N2` (stereo not given) is 33% (inactive).
For the compound `O=C(O)c1cccc2c1NC(C(=O)O)C1CC(Sc3ccccc3[N+](=O)[O-])C(Cl)C21` (stereo not given), the inhibition was 0% (inactive).
Still for that read-out and setting: for `COc1ccc(Cn2c(N)c(C(=O)NCc3ccco3)c3nc4ccccc4nc32)cc1` the value was 64% (inactive); for `C[C@H]1CCC[C@@H](O)CCC/C=C/c2cc(O)cc(O)c2C(=O)O1`, 71% (active).
Still for that read-out and setting: the figure for `Cc1ccc2c(c1Cl)NC(C(=O)O)C1CC(Sc3ccccc3[N+](=O)[O-])C(Cl)C21` (stereo not given) is 21% (inactive).
Still for that read-out and setting: the figure for `NC(=O)c1ccc(N=Nc2c(O)[nH]c(=O)[nH]c2=O)cc1` is 11% (inactive); for `CC(=O)c1ccc2c(c1)C1C(Cl)C(Sc3ccccc3[N+](=O)[O-])CC1C(c1ccccc1[N+](=O)[O-])N2` (stereo not given) it is 36% (inactive).
Consider `COc1ccc(C2(CN)CCCC2)cc1`, for which the inhibition is 5% (inactive).
On the same count and under the same terms, the figure for `CCNCC1(c2ccc(OC)c(OC)c2)CCCC1` is 14% (inactive).
On the same count and under the same terms, the figure for `COc1cc2c(cc1OC)CC(C)(C)NC2` is 11% (inactive); for `COc1ccc2[nH]cc(CCN=C(N)N)c2c1` it is 16% (inactive); for `N=c1c[n+](CCc2ccc(O)cc2)[n-]o1` it is 29% (inactive).
For `O=C(O)c1ccc2c(c1)C1C(Cl)C(Sc3ccccc3[N+](=O)[O-])CC1C(c1cccc([N+](=O)[O-])c1)N2` (stereo not given), the inhibition is 0% (inactive).
For the compound `COc1ccc(C2(CN)CCCC2)cc1OC`, the inhibition was 8% (inactive).

The test is the same for the next values; noted with them: fluorescent estrogen binding, ligand binding inhibition, at 0.1 µM, stronger effect = higher value.
Regarding `O=C(O)c1cccc2c1NC(c1cccc([N+](=O)[O-])c1)C1CC(Sc3ccccc3[N+](=O)[O-])C(Cl)C21` (stereo not given), the inhibition came out at 11%.
With `Cc1ccc(S(=O)(=O)Cc2ccc(C(=O)N3CCC4(CC3)OCCO4)o2)cc1`, the inhibition was determined as 7%.
Same read-out and setting: the figure for `CCOc1ccccc1N1C(=O)NC(=O)C(CCc2ccncc2)(CCc2ccncc2)C1=O` is 35%; for `CC(=O)c1ccc2c(c1)C1C(Cl)C(Sc3ccccc3[N+](=O)[O-])CC1C(c1ccccc1)N2` (stereo not given) it is 22%.
Compound `COc1ccc(Cn2c(N)c(C(=O)NCc3ccco3)c3nc4ccccc4nc32)cc1` had an inhibition of 13%.
Same read-out and setting: the figure for `C[C@H]1CCC[C@@H](O)CCC/C=C/c2cc(O)cc(O)c2C(=O)O1` is 62%.
`NC(=O)c1ccc(N=Nc2c(O)[nH]c(=O)[nH]c2=O)cc1`: the inhibition worked out at 17%.
`CC(=O)c1ccc2c(c1)C1C(Cl)C(Sc3ccccc3[N+](=O)[O-])CC1C(c1ccccc1[N+](=O)[O-])N2` (stereo not given): the inhibition came out at 6%.
`O=C(O)c1ccc2c(c1)C1C(Cl)C(Sc3ccccc3[N+](=O)[O-])CC1C(c1cccc([N+](=O)[O-])c1)N2` (stereo not given) displayed an inhibition of 6%.

For the origin of these results see PubChem BioAssay AID1210 (NMMLSC, 2008).
